Laboratory results taken from PubChem BioAssay AID493170 (National Center for Advancing Translational Sciences (NCATS), 2011).
Inconclusive results are not listed. Activity calls are given as the source filed them. Calls come from the whole dose curve; as a rule, active = well fitted inhibition curve with a large enough effect; inconclusive = small, poorly fitted or top-dose-only effect, or effect the other way; inactive = flat fitted curve, though single readings scatter.

What follows are compounds tested against Ubiquitin carboxyl-terminal hydrolase 2 (Homo sapiens) (UniProt O75604) (assay: Ub-rhodamine 110 based assay for inhibitors Ubiquitin-specific Protease USP2a). Conditions: USP2a Ub-rhodamine110 cleavage, fluorescence; series mostly up to 38.3 µM; activity change, negative = inhibition: at the top concentration.
Chain of Ubiquitin carboxyl-terminal hydrolase 2 (Homo sapiens) (O75604 whole entry, looked up): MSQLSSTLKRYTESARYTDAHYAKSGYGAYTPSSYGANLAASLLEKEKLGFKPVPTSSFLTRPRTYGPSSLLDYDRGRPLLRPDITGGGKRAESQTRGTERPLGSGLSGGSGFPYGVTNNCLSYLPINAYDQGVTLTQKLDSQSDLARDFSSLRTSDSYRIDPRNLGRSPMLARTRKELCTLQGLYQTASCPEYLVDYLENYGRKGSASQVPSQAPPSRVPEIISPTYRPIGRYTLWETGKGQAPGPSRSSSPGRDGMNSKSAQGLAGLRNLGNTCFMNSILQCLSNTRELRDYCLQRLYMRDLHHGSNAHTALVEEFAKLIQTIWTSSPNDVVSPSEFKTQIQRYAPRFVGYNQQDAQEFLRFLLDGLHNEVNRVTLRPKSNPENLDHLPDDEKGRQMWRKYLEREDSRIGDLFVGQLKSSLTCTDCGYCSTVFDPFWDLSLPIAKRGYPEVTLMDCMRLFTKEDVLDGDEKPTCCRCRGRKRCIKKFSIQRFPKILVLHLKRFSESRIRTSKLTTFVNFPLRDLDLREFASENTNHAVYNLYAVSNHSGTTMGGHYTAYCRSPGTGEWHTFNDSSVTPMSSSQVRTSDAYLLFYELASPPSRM
In short: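 5 nM USP2a preincubated with compounds for 30 min at RT in 20 mM Tris-HCl pH 8.0, 2 mM CaCl2, 2 mM beta-mercaptoethanol, 0.05% CHAPS. Cleavage of 150 nM Ub-rhodamine 110 read kinetically (Ex 485/Em 531) for 7 min.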
% is set by controls: 0 for no effect and ±100 for the full control effect; potency is the fitted concentration of half-maximal effect.
Note: nearly all actives have a fitted effect of over 50% in size.

Row | SMILES | activity change, negative = inhibition | Potency
1 | CCOC(=O)C(C)Sc1nnc(Cn2c(=O)sc3ccccc32)n1-c1ccccc1 (stereo not given) | -6.31% (inactive) | –
2 | C#CCOCCOCCOCCNc1nc(N2CCN(C(=O)CCCCCCCCCCNC(=O)[C@@H](CCSC)n3cc(CCO)nn3)CC2)nc(N2CCN(C(=O)CCCCCCCCCCNC(=O)[C@H](CCCN=C(N)N)n3cc(C[C@@H](C)CC)nn3)CC2)n1 | – | 10 µM (active)
3 | NS(=O)(=O)c1ccc(NC(=O)/C=C/c2cn(-c3ccccc3)nc2-c2cccc(Cl)c2)cc1 | – | 8.91 µM (active)
4 | COc1cc(C)ccc1OCCOc1cc(C)ccc1Cl | -9% (inactive) | –
5 | CCNC1=C(Cl)C(=O)c2ccccc2C1=O | -12.4% (inactive) | –
6 | CCCCC1CCC(C(=O)Nc2ccc(S(=O)(=O)Nc3nccs3)cc2)CC1 (stereo not given) | – | 10 µM (active)
7 | Cc1ccc(C(=O)NCCCc2ccccc2)s1 | -21.5% (inactive) | –
8 | CCCCCCCCCCOC(=O)Cn1c(COc2ccccc2)[n+](C)c2ccccc21 | -21.6% (inactive) | –
9 | Cc1ccccc1OCCn1nc(C(=O)O)c2ccccc2c1=O | -3.18% (inactive) | –
10 | CCc1cc2c(=O)c(-c3nc4ccccc4n3C)coc2c(CN2CCCCC2C)c1O (stereo not given) | -20.5% (inactive) | –
11 | Cc1ccc(S(=O)(=O)Nc2ccccc2C(=O)Nc2nc(-c3ccc(F)cc3)cs2)cc1 | – | 7.08 µM (active)
12 | Cc1ccc(CSC2=Nc3ccccc3C3=NC(CC(=O)NCc4ccco4)C(=O)N23)cc1 (stereo not given) | – | 8.91 µM (active)
13 | CCOc1ccc(C(=O)c2ccc(OCC)c(N)c2)cc1N | -6.4% (inactive) | –
14 | Cn1nnnc1Sc1ncnc2scc(-c3ccc4c(c3)OCO4)c12 | -18.2% (inactive) | –
15 | CC(C)CC(=O)NC(=S)Nc1nc(-c2ccc(Cl)cc2)cs1 | 0.852% (inactive) | –
